# In PubChem BioAssay (EPA / NIEHS):
# Inconclusive results are not listed. Activity calls are given as the source filed them. The calls were made as follows, unless noted: active = hit-call score of the fitted dose curve at least 0.9, where 1 is the maximum; inconclusive = response in the unintended direction; inactive = score below 0.9.
# Legend:
# [1] = TAMU_PeakParms_SingleDonor1434_Asystole: Texas A&M University (TAMU) 1.5-hr Human Induced Pluripotent Stem Cell (iPSC)-derived Cardiomyocytes Calcium (Ca+2) Flux Assay for Cardiotoxicity: Asystole (quiescence of beating) (AID 2284328)
# How it was run: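 Human iPSC-derived cardiomyocytes (donor 1434) were exposed to 0.2, 1, 10 and 100 uM compound in 0.5% DMSO for 90 min at 37C. Ca2+-dye fluorescence gave average peak frequency; POD is EC95, a 95% beat-rate drop versus DMSO.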
# [2] = CCTE_Deisenroth_H295R-HTRF_384WELL_ESTRADIOL: CCTE's H295R-HTRF Assay Evaluation of Estradiol Concentration, Deisenroth Lab (AID 2284361; active = hit-call score of the fitted dose curve at least 0.9, where 1 is the maximum; inactive = score below 0.9); settings: actives raise or lower the signal
# How it was run: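 H295R cells exposed 48 h to chemicals at 0.001 - 100 uM final (nine points, triplicate); estradiol in conditioned medium measured by HTRF immunoassay, fitted bidirectionally versus DMSO. Viability by CellTiter-Glo on same plates.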
# IYD (gene 389434) = test: CCTE_GLTED_hIYD: CCTE's human Iodotyrosine Deiodinase (xIYD) Inhibition Assay, Great Lakes Toxicology and Ecology Division (GLTED) Lab (AID 2284317);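 also: cell-free human IYD enzyme made in baculovirus insect cells; iodide freed from monoiodotyrosine measured by cerium arsenite color change at 420 nm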
# How it was run: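 hIYD: baculovirus-expressed human IYD deiodinated monoiodotyrosine for 3 h with test chemical; free iodide was measured by Sandell-Kolthoff absorbance at 420 nm and normalized to MNT and DMSO/NaOH controls.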
# [3] = IUF_NPC2-5_cytotoxicity_72hr: Cytotoxicity Assessment at 72 hours in the Leibniz Research Institute for Environmental Medicine (IUF) Neural Progenitor Cell Migration and Differentiation Assay for Cytotoxicity (NPC2-5) (AID 2284306);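 also: LDH release into supernatant measured by resorufin fluorescence marking membrane damage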
# How it was run: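 Human fetal (GW 16-19) neural progenitor spheres, 0.3 mm, plated on poly-D-lysine/laminin in N2 differentiation medium and exposed from day 0 to 7 concentrations plus solvent control (DMSO ≤0.1%). LDH-dependent resazurin-to-resorufin fluorescence in supernatant at 72 h.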
# [4] = IUF_NPC2-5_cell_number_120hr: Cell Number Assessment at 120 hours in the Leibniz Research Institute for Environmental Medicine (IUF) Neural Progenitor Cell Migration and Differentiation Assay (NPC2-5) (AID 2284308; active = hit-call score of the fitted dose curve at least 0.9, where 1 is the maximum; inactive = score below 0.9;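 also: count of Hoechst-stained nuclei in migration zone around plated human neural progenitor spheres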)
# How it was run: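 Counting of all Hoechst-stained nuclei in the migration area at 120 h, versus DMSO control. Primary hNPC spheres differentiated on poly-D-lysine/laminin in N2 medium at 37C, dosed from day 0 (7 concentrations, DMSO ≤0.1%), half-refed day 3.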
# [5] = IUF_NPC2-5_viability_120hr: Viability Assessment at 120 hours in the Leibniz Research Institute for Environmental Medicine (IUF) Neural Progenitor Cell Migration and Differentiation Assay (NPC2-5) (AID 2284312; active = hit-call score of the fitted dose curve at least 0.9, where 1 is the maximum; inactive = score below 0.9)
# How it was run: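 Human fetal (GW 16-19) neural progenitor spheres of 0.3 mm were plated on poly-D-lysine/laminin in N2 differentiation medium and exposed from day 0 for 120 h, with half-medium refresh at day 3. Viability was read as alamar blue resazurin-to-resorufin fluorescence against DMSO.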
# [6] = CCTE_Mundy_HCI_iCellGluta_NOG_NeuriteLength: CCTE's Neurite Outgrowth Assay in iCellGluta cells for Neurite Length, Mundy Lab (AID 2284318)
# How it was run: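 Automated high-content imaging of betaIII-tubulin (Alexa Fluor-488) and Hoechst-stained cells gave neurite length, normalized to the DMSO baseline.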
# [7] = CCTE_Mundy_HCI_iCellGluta_NOG_NeuriteCount: CCTE's Neurite Outgrowth Assay in iCellGluta cells for Neurite Count, Mundy Lab (AID 2284342);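 also: chemical exposure about 48 hours starting 2 hours after plating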
# [8] = IUF_NPC5_oligodendrocyte_differentiation_120hr: Leibniz Research Institute for Environmental Medicine (IUF) 120-hour Oligodendrocyte Differentiation Assay (NPC5) (AID 2284304);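 also: primary human fetal neural progenitor spheres plated to migrate and differentiate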
# How it was run: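 Oligodendrocyte differentiation scored as O4-positive cells, found by CNN image analysis, as percent of Hoechst-stained nuclei in the migration area. Scoring followed 5 days of exposure of plated hNPC neurospheres differentiating in DMEM/F12 N2 medium at 37C, with compound refreshed at day 3.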
# [9] = IUF_NPC1_cytotoxicity_72hr: Cytotoxicity Assessment at 72 hours in the Leibniz Research Institute for Environmental Medicine (IUF) Neural Progenitor Cell Proliferation Assay (NPC1) (AID 2284332);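 also: rising LDH signal means more cytotoxicity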
# How it was run: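 Human fetal neural progenitor spheres (0.3 mm) in EGF/FGF proliferation medium, 37C, exposed 72 h without renewal. LDH release in supernatant read by resorufin fluorescence; gain of signal scored relative to dynamic range.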
# [10] = CCTE_Mundy_HCI_iCellGluta_NOG_NeuronCount: CCTE's Neurite Outgrowth Assay in iCellGluta cells for Neuron Count, Mundy Lab (AID 2284340);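 also: cells fixed about 48 h after compound addition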
# How it was run: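 Neuron count read by automated high-content imaging of Hoechst 33342 and betaIII-tubulin/Alexa Fluor-488 labelling in human iPSC glutamatergic neurons. Activity fitted relative to DMSO.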
# [11] = CCTE_Deisenroth_5AR_NBTE_donor: CCTE's 5alpha-reductase NanoBRET Target Engagement Assay […], Deisenroth Lab (AID 2284319; active = hit-call score of the fitted dose curve at least 0.9, where 1 is the maximum; inactive = score below 0.9); settings: actives raise or lower the signal
# How it was run: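 SRD5A2-NanoLuc, HEK293T, 20 h expression. Chemical 10 nM - 29.9 uM, 8 conc, duplicate; 3 h preincubation + 2 h testosterone tracer. Nano-Glo substrate plus extracellular NanoLuc inhibitor; donor lum 460 nm. DMSO baseline, bidirectional fit.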
# [12] = CCTE_Deisenroth_5AR_NBTE_acceptor: CCTE's 5alpha-reductase NanoBRET Target Engagement Assay - Autofluorescence Screen, Deisenroth Lab (AID 2284321; active = hit-call score of the fitted dose curve at least 0.9, where 1 is the maximum; inactive = score below 0.9;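 also: compound fluorescence in the acceptor channel under 460 nm excitation flags autofluorescence artifacts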); settings: actives raise or lower the signal
# How it was run: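 Acceptor-channel fluorescence flags artifacts, with excitation fixed at 460 nm. Nominal 100 uM chemical samples were read in triplicate runs, and signal changes were fitted in both directions relative to DMSO.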
# SRD5A2 (gene 6716) = test: CCTE_Deisenroth_5AR_NBTE_ratio: CCTE's 5alpha-reductase NanoBRET Target Engagement Assay - Ratio, Deisenroth Lab (AID 2284322; active = hit-call score of the fitted dose curve at least 0.9, where 1 is the maximum; inactive = score below 0.9); settings: actives raise or lower the signal
# How it was run: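 HEK293T transiently expressing SRD5A2-NanoLuc; cells exposed to chemical (8-point, 10 nM - 29.9 uM) for 5 h total, testosterone tracer added for final 2 h. NanoBRET acceptor/donor ratio (650/460 nm), bidirectional fit vs DMSO.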
# SERPINA7 (gene 6906) = test: CCTE_GLTED_hTBG: CCTE's human Thyroxine-binding Globulin (TBG) Inhibition Assay, Great Lakes Toxicology and Ecology Division (GLTED) Lab (AID 2284343);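 also: active chemicals lower fluorescence versus DMSO baseline by displacing probe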
# How it was run: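 Human TBG incubated 2 h with test chemical; displacement of ANSA probe read by fluorescence, 380 nm excitation/475 nm emission. Loss of signal relative to DMSO.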
# [13] = VALA_TUBHUV_Antagonist_CellCount: Viability Assessment in the VALA Sciences human Umbilical Vein Endothelial Tubule Formation (TUBHUV) Antagonism Assay (AID 2284310)
# How it was run: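 HUVEC co-cultured with HDF (1:3) 3 days in 10 ng/ml VEGF, then 3 days with compounds in VEGF medium. Fixed, nuclear stain and CD31 immunofluorescence, imaged; cell counts fitted versus 0.1% DMSO, loss of signal read as lower viability.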
# [14] = VALA_MIGHUV2_WoundArea: VALA Sciences human Umbilical Vein Endothelial Cell Migration (MIGHUV) Assay, Area of Scratch Wound after Recovery (AID 2284316)
# How it was run: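 HUVEC seeded at 9000 cells/well, scratched after 24 h; test chemical added within 30 min, 6-point concentration response in triplicate (0.1% DMSO vehicle). After 24 h wound recovery, cells fixed and Hoechst-stained nuclei in wound area imaged; Cytochalasin D reference control.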
# [15] = VALA_MIGHUV1_ScratchOnly_CellCount: Viability Assessment in the VALA Sciences human Umbilical Vein Endothelial Cell Migration (MIGHUV) Assay, Scratch Wound Inhibited Recovery (AID 2284327)
# How it was run: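 HUVEC scratched after 24 h culture, chemical added within 30 min at 6 concentrations in triplicate (0.1% DMSO vehicle). After 24 h recovery, fixed cells were counted by Hoechst nuclear imaging in the wound area.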
# [16] = VALA_MIGHUV1_ScratchOnly_WoundArea: VALA Sciences human Umbilical Vein Endothelial Cell Migration (MIGHUV) Assay, Area of Scratch Wound Inhibited Recovery (AID 2284336)
# How it was run: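 HUVEC monolayers (9000 cells/well) were scratched after 24 h, dosed within 30 min (six concentrations, triplicate, 0.1% DMSO), allowed 24 h recovery, then fixed. Hoechst-stained nuclei in the wound imaged; cytochalasin D as reference.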
# [17] = VALA_TUBIPS_Agonist_CellCount: Viability Assessment in the VALA Sciences human iPS-derived Endothelial Tubule Formation (TUBIPS) Agonism Assay (AID 2284338)
# Experimental: VALA_TUBIPS_Agonist is a cell-based, multiplexed assay that uses human iPS-derived endothelial cells (iPSC). Measurements were taken 72 hours after chemical dosing in a 96-well plate.VALA_TUBIPS_Agonist_CellCount is the one of two assay components measured from the VALA_TUBIPS_Agonist assay. It is designed to make measurements of viability, a form of viability reporter, as detected with fluorescence intensity signals by HCS Fluorescent Imaging technology. Data from the assay component VALA_TUBIPS_Agonist_CellCount was analyzed at the endpoint, VALA_TUBIPS_Agonist_CellCount, in the positive analysis fitting direction relative to DMSO as the negative control and baseline of activity. Using a type of viability reporter, loss-of-signal activity can be used to understand viability. To generalize the intended target to other relatable targets, this assay endpoint is annotated to the cell cycle intended target family, where the subfamily is cell count.
# This HUVEC-HDF assay was designed to detect chemical suppression of tubulogenesis, i.e. antagonism. To measure tubulogenesis antagonism, HUVEC cells were co-cultured with HDF cells at a 1:3 ratio for 3-days in 10 ng/ml VEGF (i.e., favorable conditions with growth factors), then changed to assay medium containing 10 ng/ml VEGF and ToxCast compounds for an additional 3-day period. […]
smiles,measurement,setting,value
CCCCC(C#N)(Cn1cncn1)c1ccc(Cl)cc1 (stereo unspecified),outcome,[1],inactive
same,outcome,[2],inactive
CCC(C)n1c(=O)[nH]c(C)c(Br)c1=O (stereo unspecified),outcome,IYD (gene 389434),inactive
CS(=O)(=O)c1ccc(C(=O)C2C(=O)CCCC2=O)c([N+](=O)[O-])c1,outcome,[3],inactive
same,outcome,[4],inactive
same,outcome,[5],inactive
same,outcome,[6],inactive
same,outcome,[7],inactive
CS(=O)(=O)c1cc(C(F)(F)F)ccc1C(=O)c1cnoc1C1CC1,outcome,[8],inactive
same,outcome,[3],inactive
same,outcome,[4],inactive
same,outcome,[5],inactive
same,outcome,[6],inactive
same,outcome,[9],inactive
same,outcome,[10],inactive
same,outcome,[7],inactive
Cc1c(COC(=O)[C@@H]2[C@H](/C=C(\Cl)C(F)(F)F)C2(C)C)cccc1-c1ccccc1,AC50,[8],1.25 µM (active)
same,outcome,[3],inactive
same,outcome,[4],inactive
same,outcome,[5],inactive
same,AC50,[6],10.8 µM (active)
same,outcome,[9],inactive
same,AC50,[10],12.8 µM (active)
same,AC50,[7],10.6 µM (active)
COP(=S)(OC)SCn1nnc2ccccc2c1=O,outcome,[8],inactive
same,outcome,[3],inactive
same,outcome,[4],inactive
same,outcome,[5],inactive
same,AC50,[6],21.9 µM (active)
same,outcome,[11],inactive
same,outcome,[12],inactive
same,outcome,SRD5A2 (gene 6716),inactive
same,outcome,[9],inactive
same,AC50,[10],24.4 µM (active)
same,AC50,[7],24.4 µM (active)
O=C1C2CC=CCC2C(=O)N1SC(Cl)(Cl)Cl (stereo unspecified),outcome,[11],inactive
same,outcome,[12],inactive
same,outcome,SRD5A2 (gene 6716),inactive
same,outcome,[1],inactive
CCOC(=O)C(C)OC(=O)c1cc(Oc2ccc(C(F)(F)F)cc2Cl)ccc1[N+](=O)[O-] (stereo unspecified),outcome,SERPINA7 (gene 6906),inactive
CN/C(=N\[N+](=O)[O-])NCc1cnc(Cl)s1,outcome,[8],inactive
same,outcome,[3],inactive
same,outcome,[4],inactive
same,outcome,[5],inactive
same,outcome,[6],inactive
same,outcome,[9],inactive
same,outcome,[10],inactive
same,outcome,[7],inactive
CO/N=C(/C1=NOCCO1)c1ccccc1Oc1ncnc(Oc2ccccc2Cl)c1F,outcome,[8],inactive
same,outcome,[3],inactive
same,outcome,[4],inactive
same,outcome,[5],inactive
same,AC50,[6],9.92 µM (active)
same,AC50,[10],39.4 µM (active)
same,AC50,[7],24.4 µM (active)
COCc1cnc(C2=NC(C)(C(C)C)C(=O)N2)c(C(=O)O)c1 (stereo unspecified),outcome,[13],inactive
same,outcome,[14],inactive
same,outcome,[15],inactive
same,outcome,[16],inactive
same,outcome,[17],inactive
C=C(C)CN(CC)c1c([N+](=O)[O-])cc(C(F)(F)F)cc1[N+](=O)[O-],outcome,[8],inactive
same,outcome,[4],inactive
same,outcome,[5],inactive
same,AC50,[6],22.1 µM (active)
same,outcome,[9],inactive
same,AC50,[10],31.1 µM (active)
same,AC50,[7],26.5 µM (active)
same,AC50,SERPINA7 (gene 6906),8.89 µM (active)
CCNC(=O)NC(=O)C(C#N)=NOC,outcome,[8],inactive
same,outcome,[3],inactive
same,outcome,[4],inactive
same,outcome,[5],inactive
same,outcome,[6],inactive
same,outcome,[9],inactive
same,outcome,[10],inactive
same,outcome,[7],inactive
